Results published in PubChem BioAssay (Tox21).
Results filed as inconclusive are left out. The source made the active and inactive calls. Unless noted, calls come from the whole dose curve; as a rule, active = well fitted curve in the direction sought with a large enough effect in the repeat runs; inconclusive = weak or mixed curves; inactive = no such curve, though single readings can be large; an effect the other way counts as inactive or inconclusive.

Columns and labels:
[1] = A CellTox Green Cytotoxicity Assay to monitor cytotoxicity in HEK293 cells - 32 hour (AID 1224881); note: nearly all actives have a fitted effect of over 40% in size
How it was run: (§1)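 Tox21 screen in HEK293: membrane-impermeant cyanine dye fluoresces on binding dead-cell DNA; compound pinned 5 h post-seeding, plates held at 37 C, signal read repeatedly through 40 h.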

[2] = A CellTox Green Cytotoxicity Assay to monitor cytotoxicity in HepG2 cells - 0 hour (AID 1224882); note: nearly all actives have a fitted effect of over 35% in size
How it was run: (§2)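 Measurements at 0, 8, 16, 24, 32 and 40 h of treatment captured CellTox Green fluorescence in HepG2 cells that had been co-plated with reagent and preincubated 5 h at 37 C/5% CO2.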

[3] = A CellTox Green Cytotoxicity Assay to monitor cytotoxicity in HepG2 cells - 32 hour (AID 1224883); note: nearly all actives have a fitted effect of over 50% in size
How it was run: as §2

[4] = A CellTox Green Cytotoxicity Assay to monitor cytotoxicity in HEK293 cells - 8 hour (AID 1224884); note: nearly all actives have a fitted effect of over 35% in size
How it was run: as §1

[5] = qHTS RealTime-Glo MT Cell Viability Assay in HepG2 cells - 16 hour (AID 1224885); note: nearly all actives have a fitted effect of over 50% in size
How it was run: (§3)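 HepG2 cells (600/well) were dispensed with RealTime-Glo reagents, incubated 5 h at 37 °C, then treated with compounds in DMSO for up to 40 h. Nonlytic NanoLuc luminescence reflecting viable cells was read at each stated time point.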

[6] = qHTS RealTime-Glo MT Cell Viability Assay in HEK293 cells - 24 hour (AID 1224886); note: top concentration of the series differs between compounds; nearly all actives have a fitted effect of over 50% in size
How it was run: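 HEK293 cells seeded with NanoLuc/prosubstrate reagent, rested 5 h at 37 C, then dosed and kept at 37 C up to 40 h. Nonlytic real-time luminescence from viable cells read at 0, 8, 16, 24, 32 and 40 h.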

[7] = qHTS RealTime-Glo MT Cell Viability Assay in HEK293 cells - 8 hour (AID 1224887); note: top concentration of the series differs between compounds; nearly all actives have a fitted effect of over 50% in size
How it was run: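 HEK293 + NanoLuc + prosubstrate, 600 cells/well; 5 h, 37 C/5% CO2; compound 23 nL in DMSO by pintool; 37 C; luminescence read at 0, 8, 16, 24, 32 and 40 h time points.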

[8] = A CellTox Green Cytotoxicity Assay to monitor cytotoxicity in HEK293 cells - 16 hour (AID 1224888); note: nearly all actives have a fitted effect of over 35% in size
How it was run: as §1

[9] = qHTS RealTime-Glo MT Cell Viability Assay in HepG2 cells - 0 hour (AID 1224889); note: nearly all actives have a fitted effect of over 50% in size
How it was run: as §3

[10] = A CellTox Green Cytotoxicity Assay to monitor cytotoxicity in HepG2 cells - 8 hour (AID 1224890); note: nearly all actives have a fitted effect of over 45% in size
How it was run: as §2

[11] = qHTS assay to identify small molecule antagonists of the estrogen receptor alpha (ER-alpha) signaling pathway using the BG1 cell line in the presence of 0.1 nM 17-beta-estradiol - cell viability counter screen (AID 1259241); note: nearly all actives have a fitted effect of over 40% in size
How it was run: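 Cytotoxicity counter-screen: live-cell protease activity measured by fluorescence (30 min reagent step) in the same wells. Cells were VM7Luc4E2 with endogenous ER-alpha and ERE-driven luciferase, treated 22 hr at 37C alongside 0.1 nM 17beta-estradiol final.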

[12] = qHTS assay to identify small molecule antagonists of the androgen receptor (AR) signaling pathway using the MDA cell line in the presence of 0.5 nM R1881 - cell viability counter screen (AID 1259242); note: nearly all actives have a fitted effect of over 45% in size
How it was run: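 Concentration-response screen of compounds for toxicity in MDA-kb2 reporter cells: 16 hr at 37C with 0.5 nM R1881, endpoint live-cell protease fluorescence measured in the reporter wells.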

[13] = target: Androgen receptor (Homo sapiens) (UniProt P10275); experiment: qHTS assay to identify small molecule antagonists of the androgen receptor (AR) signaling pathway using the MDA cell line in the presence of 0.5 nM R1881 (AID 1259243); note: nearly all actives have a fitted effect of over 50% in size
Sequence of Androgen receptor (Homo sapiens) (P10275 whole entry, looked up): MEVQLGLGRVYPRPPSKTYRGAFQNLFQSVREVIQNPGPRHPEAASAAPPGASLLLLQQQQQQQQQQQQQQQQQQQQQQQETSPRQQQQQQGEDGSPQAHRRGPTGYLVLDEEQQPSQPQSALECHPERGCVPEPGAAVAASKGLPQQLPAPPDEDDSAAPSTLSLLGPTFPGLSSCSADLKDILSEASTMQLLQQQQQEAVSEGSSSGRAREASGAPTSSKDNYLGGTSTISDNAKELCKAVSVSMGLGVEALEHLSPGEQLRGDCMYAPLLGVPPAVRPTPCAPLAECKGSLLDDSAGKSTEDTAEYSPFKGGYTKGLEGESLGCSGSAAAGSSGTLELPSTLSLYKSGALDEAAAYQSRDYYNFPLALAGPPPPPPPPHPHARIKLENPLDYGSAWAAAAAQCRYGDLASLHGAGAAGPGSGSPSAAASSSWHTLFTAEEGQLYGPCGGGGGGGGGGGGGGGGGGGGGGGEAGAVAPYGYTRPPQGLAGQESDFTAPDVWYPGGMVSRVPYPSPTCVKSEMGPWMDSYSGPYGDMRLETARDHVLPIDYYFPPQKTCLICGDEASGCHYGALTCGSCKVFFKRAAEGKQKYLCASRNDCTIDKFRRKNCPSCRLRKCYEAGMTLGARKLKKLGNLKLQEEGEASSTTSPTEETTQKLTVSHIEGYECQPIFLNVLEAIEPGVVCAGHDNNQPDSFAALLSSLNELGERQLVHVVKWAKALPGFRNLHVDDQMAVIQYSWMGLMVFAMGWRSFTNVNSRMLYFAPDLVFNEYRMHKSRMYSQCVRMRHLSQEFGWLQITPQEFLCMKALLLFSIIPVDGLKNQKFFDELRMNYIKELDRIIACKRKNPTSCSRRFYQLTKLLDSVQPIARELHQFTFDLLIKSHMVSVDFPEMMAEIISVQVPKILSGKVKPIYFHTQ
How it was run: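 With R1881 held at 0.5 nM (final), compound effects on MMTV-luciferase expression in MDA-kb2 cells were scored by luminescence after a 16 hr, 37C incubation.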

[14] = target: Estrogen receptor (Homo sapiens) (UniProt P03372); experiment: qHTS assay to identify small molecule antagonists of the estrogen receptor alpha (ER-alpha) signaling pathway using the BG1 cell line in the presence of 0.1 nM 17-beta-estradiol (AID 1259244); note: nearly all actives have a fitted effect of over 50% in size
Sequence of Estrogen receptor (Homo sapiens) (P03372 whole entry, looked up): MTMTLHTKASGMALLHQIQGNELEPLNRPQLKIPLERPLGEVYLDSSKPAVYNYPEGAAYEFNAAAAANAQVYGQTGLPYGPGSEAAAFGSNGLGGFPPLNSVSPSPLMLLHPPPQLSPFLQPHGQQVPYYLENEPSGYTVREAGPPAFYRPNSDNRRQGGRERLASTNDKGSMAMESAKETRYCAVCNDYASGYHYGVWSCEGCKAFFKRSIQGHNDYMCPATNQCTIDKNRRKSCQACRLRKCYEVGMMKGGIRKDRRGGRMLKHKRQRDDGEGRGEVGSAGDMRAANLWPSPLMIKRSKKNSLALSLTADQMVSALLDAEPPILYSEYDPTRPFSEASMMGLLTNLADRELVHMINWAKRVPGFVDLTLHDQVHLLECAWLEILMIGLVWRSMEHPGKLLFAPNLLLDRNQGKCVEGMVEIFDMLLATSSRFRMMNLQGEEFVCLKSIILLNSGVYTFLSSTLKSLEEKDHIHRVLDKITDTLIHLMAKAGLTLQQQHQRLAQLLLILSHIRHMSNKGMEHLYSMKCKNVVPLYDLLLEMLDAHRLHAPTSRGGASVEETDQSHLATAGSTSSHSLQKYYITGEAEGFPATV
How it was run: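 Compounds were tested against 0.1 nM (final) 17beta-estradiol in VM7Luc4E2 cells, which express full-length ER-alpha and an ERE-luciferase reporter; luminescence was recorded following 22 h exposure.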

[15] = qHTS assay to identify small molecule HDAC inhibitors (AID 1259364);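 note: wild-type HCT-116 cells with endogenous class I/II HDAC activity; top concentration of the series differs between compounds; nearly all actives have a fitted effect of over 45% in size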
How it was run: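 Screening used wild-type human colon HCT-116 cells incubated overnight, dosed with compounds for 2 hours, and assayed with a homogeneous luminogenic HDAC I/II reagent for 30 minutes at room temperature.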

[16] = qHTS assay to identify small molecule HDAC inhibitors - cell viability counter screen (AID 1259365)
How it was run: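 CellTiter-Glo luminescence (30 min, room temperature) reported viability after a 2 h compound exposure at 37 C. Cells: wild-type HCT-116, 1,500 per well, seeded the night before.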

[17] = qHTS assay to identify small molecule agonists of the sonic hedgehog signaling (Shh) pathway - cell viability counter screen (AID 1259366); note: nearly all actives have a fitted effect of over 50% in size
How it was run: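 Cytotoxicity counter screen: CellTiter-Fluor reagent added after 23 h compound exposure, then 1 h at 37C and fluorescence read. Cells were 3T3 Gli1-Luc, seeded 2,000 per well and dosed 4 h post-plating.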

[18] = qHTS assay to identify small molecule antagonists of the sonic hedgehog signaling (Shh) pathway - cell viability counter screen (AID 1259367); note: nearly all actives have a fitted effect of over 55% in size
How it was run: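 Fluorescence read-out (CellTiter-Fluor, 1 hr at 37C) taken after 23 hr compound treatment of 3T3 Gli1-Luc cells stimulated with conditioned medium. Cells were seeded at 2,000 per well and pre-incubated 4 hr.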

[19] = qHTS assay to identify small molecule agonists of the sonic hedgehog signaling (Shh) pathway (AID 1259368; calls by dose curve;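 note: NIH/3T3-derived 3T3Gli1-Luc cells carrying a stable Gli1-driven firefly luciferase reporter; series mostly up to about 92 µM; nearly all actives have a fitted effect of over 15% in size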)
How it was run: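 Hedgehog pathway agonism scored by increased firefly luciferase luminescence in 3T3Gli1-Luc cells treated 24 hr at 37 C; detection used a 30 min room-temperature reagent incubation.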

[20] = qHTS assay to identify small molecule phospholipidosis (PLD) inducers (AID 1259344; active = well fitted curve in the direction sought with a large enough effect; an effect the other way counts as inactive or inconclusive)
How it was run: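 Read-out is LipidTOX Red fluorescence (ex 595/em 615) imaged in HepG2 cells after 24 h compound exposure at 37 C, with Hoechst nuclear counterstain (ex 352/em 461) allowing per-cell normalisation.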

Measured: Potency

O=[N+]([O-])c1ccccc1C(F)(F)F
inactive: [1] | [2] | [3] | [4] | [5] | [6] | [7] | [8] | [9] | [10] | [11] | [12] | [13] | [14] | [15] | [16] | [17] | [18] | [19]

O=C(c1ccccc1)c1ccc(O)c(O)c1O
inactive: [1] | [2] | [3] | [4] | [5] | [6] | [7] | [8] | [9] | [10] | [11] | [12] | [14] | [15] | [16] | [19]

O=[N+]([O-])c1cc(C(F)(F)F)ccc1Cl
inactive: [1] | [2] | [3] | [4] | [5] | [6] | [7] | [8] | [9] | [10] | [11] | [12] | [13] | [15] | [16] | [17] | [18] | [19]

Cc1ccc(C(C)C)cc1
inactive: [1] | [2] | [3] | [4] | [5] | [6] | [7] | [8] | [9] | [10] | [11] | [12] | [13] | [14] | [15] | [16] | [17] | [19]

NC(N)=S
inactive: [1] | [2] | [3] | [4] | [5] | [6] | [7] | [8] | [9] | [10] | [11] | [12] | [14] | [15] | [17] | [18] | [19]

CCCCCCCCC(=O)O
inactive: [1] | [2] | [3] | [4] | [5] | [6] | [7] | [8] | [9] | [10] | [11] | [12] | [14] | [15] | [16] | [17] | [19]

CC(C)(C)NC[C@H](O)COc1nsnc1N1CCOCC1
inactive: [1] | [2] | [3] | [4] | [5] | [6] | [7] | [8] | [9] | [10] | [11] | [12] | [20] | [15] | [17] | [19]

C[n+]1ccn(CCO)c1
inactive: [1] | [2] | [3] | [4] | [5] | [6] | [7] | [8] | [9] | [10] | [11] | [12] | [15] | [16] | [17] | [19]

Brc1ccc(Oc2ccc(Br)cc2)cc1
inactive: [1] | [2] | [3] | [4] | [5] | [6] | [7] | [8] | [9] | [10] | [11] | [12] | [15] | [17] | [19]

CC(=O)OCCC(C)C
inactive: [1] | [2] | [3] | [4] | [5] | [6] | [7] | [8] | [9] | [10] | [11] | [12] | [15] | [16] | [17] | [18] | [19]

CC/C(C)=N/O
inactive: [1] | [2] | [3] | [4] | [5] | [6] | [7] | [8] | [9] | [10] | [11] | [12] | [15] | [17] | [19]

CCCCC(CC)COC(=O)c1ccc(C(=O)OCC(CC)CCCC)cc1 (configuration not stated)
inactive: [1] | [2] | [3] | [5] | [6] | [7] | [8] | [9] | [10] | [11] | [12] | [13] | [15] | [16] | [17] | [18] | [19]

Cc1cc(CC(=O)O)n(C)c1C(=O)c1ccc(Cl)cc1
inactive: [1] | [2] | [3] | [4] | [5] | [6] | [7] | [8] | [9] | [10] | [11] | [12] | [20] | [15] | [16] | [17] | [18] | [19]

CC(=O)OC[C@H]1O[C@@](COC(C)=O)(O[C@H]2O[C@H](COC(C)=O)[C@@H](OC(C)=O)[C@H](OC(C)=O)[C@H]2OC(C)=O)[C@@H](OC(C)=O)[C@@H]1OC(C)=O
inactive: [1] | [2] | [3] | [4] | [5] | [6] | [7] | [8] | [9] | [10] | [11] | [12] | [20] | [15] | [16] | [17] | [19]

Cc1nnc(NS(=O)(=O)c2ccc(N)cc2)s1
inactive: [1] | [2] | [3] | [5] | [6] | [7] | [8] | [9] | [10] | [11] | [12] | [13] | [14] | [20] | [15] | [16] | [17] | [18] | [19]

CC1(C)[C@@H](O[C@H]2O[C@H](C(=O)O)[C@@H](O)[C@H](O)[C@H]2O[C@@H]2O[C@H](C(=O)O)[C@@H](O)[C@H](O)[C@H]2O)CC[C@]2(C)[C@H]3C(=O)C=C4[C@@H]5C[C@@](C)(C(=O)O)CC[C@]5(C)CC[C@@]4(C)[C@]3(C)CC[C@@H]12
inactive: [1] | [2] | [3] | [4] | [5] | [6] | [7] | [8] | [10] | [11] | [12] | [20] | [15] | [16] | [17] | [18] | [19]
